The target in assay [1] is Mitogen-activated protein kinase kinase kinase kinase 4 (Homo sapiens) (UniProt O95819). The note with it: at 1 µM.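 Note: reported figure is an averaged inhibition value.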
Assay [2] deals with Dual specificity mitogen-activated protein kinase kinase 1 (Homo sapiens) (UniProt Q02750). The note with it: at 0.1 µM.
For assay [3] the target is unchanged. The note with it: at 1 µM.
Assay [4] has as its target Misshapen-like kinase 1 (Homo sapiens) (UniProt Q8N4C8). The conditions noted are these: at 0.1 µM.
Assay [5] has the same target. The conditions noted are these: at 1 µM.
Assay [6] addresses T1, Serine/threonine-protein kinase 4 (Homo sapiens) (UniProt Q13043).
T1 sequence (whole entry): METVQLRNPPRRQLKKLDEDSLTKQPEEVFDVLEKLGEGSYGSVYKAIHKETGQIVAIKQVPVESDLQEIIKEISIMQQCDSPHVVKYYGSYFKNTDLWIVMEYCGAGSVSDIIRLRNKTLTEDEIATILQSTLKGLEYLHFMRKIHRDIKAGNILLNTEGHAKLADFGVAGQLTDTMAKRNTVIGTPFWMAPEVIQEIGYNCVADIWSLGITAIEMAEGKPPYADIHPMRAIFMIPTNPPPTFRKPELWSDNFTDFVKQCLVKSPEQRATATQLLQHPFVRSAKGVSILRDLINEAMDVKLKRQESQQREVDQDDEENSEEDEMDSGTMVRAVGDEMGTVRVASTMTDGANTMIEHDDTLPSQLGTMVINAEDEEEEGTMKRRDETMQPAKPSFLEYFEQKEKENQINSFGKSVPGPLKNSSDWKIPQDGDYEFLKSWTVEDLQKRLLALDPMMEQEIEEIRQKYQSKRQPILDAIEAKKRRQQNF
The conditions noted are these: at 0.1 µM.

Assay [7] has as its target T1, Serine/threonine-protein kinase 4 (Homo sapiens). The note with it: at 1 µM.
In assay [8] the target is T2, Serine/threonine-protein kinase 3 (Homo sapiens) (UniProt Q13188).
T2 sequence (whole entry): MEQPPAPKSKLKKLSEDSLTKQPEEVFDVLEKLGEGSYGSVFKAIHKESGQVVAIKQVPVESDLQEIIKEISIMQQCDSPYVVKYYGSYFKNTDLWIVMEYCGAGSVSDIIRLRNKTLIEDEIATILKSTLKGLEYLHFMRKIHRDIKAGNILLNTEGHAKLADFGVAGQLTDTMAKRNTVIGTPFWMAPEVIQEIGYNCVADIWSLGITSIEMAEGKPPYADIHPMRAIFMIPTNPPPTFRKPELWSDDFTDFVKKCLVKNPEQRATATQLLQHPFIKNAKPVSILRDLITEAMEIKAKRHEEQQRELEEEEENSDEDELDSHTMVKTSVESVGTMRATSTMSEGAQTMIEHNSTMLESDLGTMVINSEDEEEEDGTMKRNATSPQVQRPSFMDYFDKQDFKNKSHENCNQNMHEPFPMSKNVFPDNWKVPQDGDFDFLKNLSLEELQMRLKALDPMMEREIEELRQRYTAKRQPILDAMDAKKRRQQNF
The note with it: at 0.1 µM.

The target of assay [9] is T2, Serine/threonine-protein kinase 3 (Homo sapiens). The note with it: at 1 µM.
The target of assay [10] is Serine/threonine-protein kinase 26 (Homo sapiens) (UniProt Q9P289). The note with it: at 0.1 µM.
Serine/threonine-protein kinase 26 (Homo sapiens), sequence (Q9P289 2-416 limits assumed): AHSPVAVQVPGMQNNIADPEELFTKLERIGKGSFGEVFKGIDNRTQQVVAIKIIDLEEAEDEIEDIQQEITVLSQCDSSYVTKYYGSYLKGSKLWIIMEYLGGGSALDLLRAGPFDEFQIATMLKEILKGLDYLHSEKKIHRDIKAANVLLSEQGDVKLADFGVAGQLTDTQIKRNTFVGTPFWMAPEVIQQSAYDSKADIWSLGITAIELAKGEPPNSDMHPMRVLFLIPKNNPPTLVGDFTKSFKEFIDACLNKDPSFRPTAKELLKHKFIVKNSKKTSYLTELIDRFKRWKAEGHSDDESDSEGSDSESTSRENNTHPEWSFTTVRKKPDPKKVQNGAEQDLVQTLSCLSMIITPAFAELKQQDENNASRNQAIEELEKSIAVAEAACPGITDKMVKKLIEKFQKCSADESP
Assay [11] has the same target. The note with it: at 1 µM.
The target of assay [12] is Serine/threonine-protein kinase PAK 1 (Homo sapiens) (UniProt Q13153). The conditions noted are these: at 0.1 µM.
Serine/threonine-protein kinase PAK 1 (Homo sapiens), sequence (Q13153 whole entry): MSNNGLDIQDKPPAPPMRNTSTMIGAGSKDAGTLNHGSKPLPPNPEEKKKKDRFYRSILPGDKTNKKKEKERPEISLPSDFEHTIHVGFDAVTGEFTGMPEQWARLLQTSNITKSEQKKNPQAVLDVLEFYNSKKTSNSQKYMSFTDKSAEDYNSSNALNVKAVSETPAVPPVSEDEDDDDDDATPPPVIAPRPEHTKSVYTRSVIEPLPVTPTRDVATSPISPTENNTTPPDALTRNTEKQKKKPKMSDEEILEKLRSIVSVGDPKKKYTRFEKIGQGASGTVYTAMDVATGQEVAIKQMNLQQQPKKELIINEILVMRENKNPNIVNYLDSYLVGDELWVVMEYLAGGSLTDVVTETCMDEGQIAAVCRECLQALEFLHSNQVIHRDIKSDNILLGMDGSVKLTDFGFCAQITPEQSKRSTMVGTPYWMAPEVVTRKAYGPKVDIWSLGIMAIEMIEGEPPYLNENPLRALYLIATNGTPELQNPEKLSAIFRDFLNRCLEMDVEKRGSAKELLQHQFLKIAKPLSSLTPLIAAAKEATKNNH
Assay [13] shares this target. The note with it: at 1 µM.
Assay [14] addresses Serine/threonine-protein kinase PAK 2 (Homo sapiens) (UniProt Q13177). The note with it: at 0.1 µM.
For assay [15] the target is unchanged. The note with it: at 1 µM.
In assay [16] the target is Serine/threonine-protein kinase PAK 3 (Homo sapiens) (UniProt O75914). The note with it: at 0.1 µM.
Assay [17] has the same target. The conditions noted are these: at 1 µM.
The target in assay [18] is Serine/threonine-protein kinase PAK 6 (Homo sapiens) (UniProt Q9NQU5). The note with it: at 0.1 µM.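 Note: mean PAK6 inhibition reported from the GSK PKIS screen.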
Serine/threonine-protein kinase PAK 6 (Homo sapiens), sequence (Q9NQU5 whole entry, looked up): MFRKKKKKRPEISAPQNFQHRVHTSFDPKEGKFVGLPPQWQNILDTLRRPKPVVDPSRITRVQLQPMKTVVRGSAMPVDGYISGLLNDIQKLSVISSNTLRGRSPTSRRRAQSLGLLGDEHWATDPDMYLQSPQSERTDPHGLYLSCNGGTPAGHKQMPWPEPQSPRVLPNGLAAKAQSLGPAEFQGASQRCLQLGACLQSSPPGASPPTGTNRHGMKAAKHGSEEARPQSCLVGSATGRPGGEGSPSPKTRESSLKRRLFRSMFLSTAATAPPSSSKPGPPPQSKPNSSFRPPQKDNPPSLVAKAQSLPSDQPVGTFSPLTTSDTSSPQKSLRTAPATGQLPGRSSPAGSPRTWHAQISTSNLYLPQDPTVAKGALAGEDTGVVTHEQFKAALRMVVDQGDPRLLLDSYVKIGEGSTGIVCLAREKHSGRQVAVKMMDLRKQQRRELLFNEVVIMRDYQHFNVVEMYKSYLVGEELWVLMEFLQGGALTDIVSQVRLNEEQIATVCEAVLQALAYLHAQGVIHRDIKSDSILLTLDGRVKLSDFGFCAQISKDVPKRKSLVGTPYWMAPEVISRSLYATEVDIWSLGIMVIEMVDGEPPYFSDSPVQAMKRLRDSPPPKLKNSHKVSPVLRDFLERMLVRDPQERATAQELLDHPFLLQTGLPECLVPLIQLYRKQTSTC
Assay [19] has as its target Serine/threonine-protein kinase PAK 5 (Homo sapiens) (UniProt Q9P286). The conditions noted are these: at 0.1 µM.
Assay [20] shares this target. The conditions noted are these: at 1 µM.

Misshapen-like kinase 1 (Homo sapiens), sequence (Q8N4C8 whole entry, looked up): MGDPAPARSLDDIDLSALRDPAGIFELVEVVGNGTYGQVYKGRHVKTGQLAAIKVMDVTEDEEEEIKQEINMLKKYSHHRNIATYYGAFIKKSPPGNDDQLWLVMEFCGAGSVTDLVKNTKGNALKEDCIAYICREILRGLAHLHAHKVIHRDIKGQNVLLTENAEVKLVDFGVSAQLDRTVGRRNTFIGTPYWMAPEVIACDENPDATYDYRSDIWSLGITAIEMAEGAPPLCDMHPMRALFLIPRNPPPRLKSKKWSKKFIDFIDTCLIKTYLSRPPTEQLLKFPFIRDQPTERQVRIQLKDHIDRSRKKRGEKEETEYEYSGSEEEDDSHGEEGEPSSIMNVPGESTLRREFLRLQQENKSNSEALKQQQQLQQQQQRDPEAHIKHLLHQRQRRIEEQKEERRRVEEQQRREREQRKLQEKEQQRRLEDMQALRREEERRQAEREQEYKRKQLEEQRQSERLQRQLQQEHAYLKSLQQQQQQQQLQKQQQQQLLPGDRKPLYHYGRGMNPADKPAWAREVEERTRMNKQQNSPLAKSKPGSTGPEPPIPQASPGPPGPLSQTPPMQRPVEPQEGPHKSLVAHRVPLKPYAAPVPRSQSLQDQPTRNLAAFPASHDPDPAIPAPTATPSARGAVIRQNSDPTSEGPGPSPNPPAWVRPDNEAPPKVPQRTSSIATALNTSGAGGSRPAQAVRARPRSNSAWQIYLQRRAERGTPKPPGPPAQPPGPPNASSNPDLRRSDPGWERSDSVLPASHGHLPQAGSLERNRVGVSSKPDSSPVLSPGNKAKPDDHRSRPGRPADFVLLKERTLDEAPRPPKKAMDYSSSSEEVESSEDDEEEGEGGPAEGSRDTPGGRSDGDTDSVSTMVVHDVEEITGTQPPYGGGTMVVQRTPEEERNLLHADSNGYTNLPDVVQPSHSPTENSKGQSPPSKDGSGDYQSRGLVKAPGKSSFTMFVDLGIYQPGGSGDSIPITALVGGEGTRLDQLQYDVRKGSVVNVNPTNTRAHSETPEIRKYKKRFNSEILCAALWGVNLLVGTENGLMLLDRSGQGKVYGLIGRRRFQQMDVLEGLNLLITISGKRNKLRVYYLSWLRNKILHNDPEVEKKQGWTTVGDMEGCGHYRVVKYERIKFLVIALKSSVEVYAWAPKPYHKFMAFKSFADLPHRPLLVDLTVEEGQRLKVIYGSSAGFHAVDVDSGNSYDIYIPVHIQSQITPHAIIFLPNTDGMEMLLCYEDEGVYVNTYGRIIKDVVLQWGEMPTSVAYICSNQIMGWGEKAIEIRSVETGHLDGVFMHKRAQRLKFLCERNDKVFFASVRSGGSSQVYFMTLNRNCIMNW
Dual specificity mitogen-activated protein kinase kinase 1 (Homo sapiens), sequence (Q02750 whole entry): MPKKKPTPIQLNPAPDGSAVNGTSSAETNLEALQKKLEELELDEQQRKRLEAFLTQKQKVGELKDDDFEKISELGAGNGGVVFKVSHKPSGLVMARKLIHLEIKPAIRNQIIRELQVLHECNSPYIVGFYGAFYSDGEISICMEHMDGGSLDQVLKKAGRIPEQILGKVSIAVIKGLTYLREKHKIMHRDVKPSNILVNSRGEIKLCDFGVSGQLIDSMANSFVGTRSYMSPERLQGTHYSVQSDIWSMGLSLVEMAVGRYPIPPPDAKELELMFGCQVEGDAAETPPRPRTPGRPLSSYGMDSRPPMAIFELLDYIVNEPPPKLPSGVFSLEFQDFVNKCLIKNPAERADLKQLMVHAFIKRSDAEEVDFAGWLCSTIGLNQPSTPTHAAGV
Serine/threonine-protein kinase PAK 2 (Homo sapiens), sequence (Q13177 whole entry): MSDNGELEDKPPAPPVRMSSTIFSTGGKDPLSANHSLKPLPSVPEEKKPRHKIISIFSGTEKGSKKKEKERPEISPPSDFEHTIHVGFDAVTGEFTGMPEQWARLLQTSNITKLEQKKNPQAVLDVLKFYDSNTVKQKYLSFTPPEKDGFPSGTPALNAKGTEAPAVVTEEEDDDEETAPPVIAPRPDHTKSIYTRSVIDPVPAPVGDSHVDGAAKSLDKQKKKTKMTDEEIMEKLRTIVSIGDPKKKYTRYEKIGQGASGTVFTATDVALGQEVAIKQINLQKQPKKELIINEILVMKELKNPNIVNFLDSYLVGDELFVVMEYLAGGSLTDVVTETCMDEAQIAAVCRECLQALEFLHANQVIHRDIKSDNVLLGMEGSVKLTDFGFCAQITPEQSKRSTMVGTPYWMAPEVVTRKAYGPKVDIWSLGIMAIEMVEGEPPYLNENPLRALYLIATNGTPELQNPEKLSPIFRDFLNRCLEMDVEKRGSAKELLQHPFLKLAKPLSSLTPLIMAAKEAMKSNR
Serine/threonine-protein kinase PAK 5 (Homo sapiens), sequence (Q9P286 whole entry, looked up): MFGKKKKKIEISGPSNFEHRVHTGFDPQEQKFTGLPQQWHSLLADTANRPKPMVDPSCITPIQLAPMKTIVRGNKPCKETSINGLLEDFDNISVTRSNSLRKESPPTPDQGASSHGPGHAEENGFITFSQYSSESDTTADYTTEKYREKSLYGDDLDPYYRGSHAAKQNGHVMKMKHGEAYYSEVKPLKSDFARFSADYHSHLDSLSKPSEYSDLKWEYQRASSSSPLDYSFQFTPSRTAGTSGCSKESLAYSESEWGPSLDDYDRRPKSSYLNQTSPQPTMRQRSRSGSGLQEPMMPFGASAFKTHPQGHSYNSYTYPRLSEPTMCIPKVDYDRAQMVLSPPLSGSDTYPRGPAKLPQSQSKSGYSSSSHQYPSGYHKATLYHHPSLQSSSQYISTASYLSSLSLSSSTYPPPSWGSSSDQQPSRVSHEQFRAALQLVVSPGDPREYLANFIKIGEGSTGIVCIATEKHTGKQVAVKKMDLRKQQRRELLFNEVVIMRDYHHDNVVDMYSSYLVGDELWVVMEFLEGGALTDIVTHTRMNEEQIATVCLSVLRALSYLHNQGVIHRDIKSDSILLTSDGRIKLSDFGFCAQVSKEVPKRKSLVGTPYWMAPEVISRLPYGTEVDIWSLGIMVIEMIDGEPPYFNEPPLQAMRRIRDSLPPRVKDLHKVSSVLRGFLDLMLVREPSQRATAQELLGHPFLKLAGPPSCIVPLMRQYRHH

For the molecule `Fc1ccc(-c2ncn(CCCN3CCOCC3)c2-c2ccncc2)cc1`, the inhibition (commonly the relative decrease from the control value, in per cent) in assay [1] is 5.83%; in assay [2] it was -0.25%; in assay [3], 0.32%; in assay [4], 1.73%; in [5], 2.89%; in assay [6], 1.3%. For the same molecule, the inhibition is 4.22% in assay [7]; -0.13% in [8]; 2.5% in assay [9]; 0.94% in assay [10]; 0.15% in [11]; 2.56% in assay [12]. Moreover, the inhibition in [13] was 3.02%; in [14], -0.59%; in assay [15] it was -0.77%; in assay [16], 0.6%; in assay [17], 0.53%; in assay [18] it was -0.97%.

For the molecule `Fc1ccc(-c2ncn(C3CCNCC3)c2-c2ccnc(Oc3ccc(Oc4ccccc4)cc3)n2)cc1`, the inhibition is 7.43% in assay [1]; 4.35% in assay [2]; 7.53% in assay [3]; 5.29% in assay [4]; 9.38% in assay [5]; 2.43% in assay [6]. Besides, the inhibition in [7] was 4.68%; in [8], 4.83%; in assay [9] it was 5.3%; in [10] it was -1.41%; in assay [11], 2.78%; in assay [12] it was 6.63%. In addition, the inhibition came out at 8.97% in assay [13]; 2.19% in [14]; 3.52% in [15]; 4.8% in [16]; 8.51% in [17]; 5.41% in assay [19]. Moreover, the inhibition in assay [20] is 6.5%; in [18], -6.7%.

`NCc1ccc(-n2c(-c3nonc3N)nc3cnccc32)cc1`: the inhibition worked out at 20.3% in [1]; 8.09% in assay [2]; 8.5% in [3]; 11.2% in assay [4]; 16.3% in assay [5]; 9.89% in assay [6]. For the same molecule, the inhibition in assay [7] is 19.6%; in [8], 10.2%; in assay [9], 13.1%; in [10], 0.95%; in assay [11], -0.73%; in [12], 12%. Moreover, the inhibition is 11.4% in assay [13]; 3.24% in [14]; 4.52% in assay [15]; 5.94% in assay [16]; 6.83% in assay [17]; -2.63% in assay [20]. The inhibition in assay [18] was -1.38%.

Consider `CCc1nccc2c1nc(-c1nonc1N)n2CC`, for which the inhibition in assay [1] is 6.31%; in [2] it was 1.12%; in assay [3], 1.54%; in [4], 3.5%; in [5] it was 3.84%; in assay [6] it was -1.14%. Besides, the inhibition in [7] is -0.39%; in assay [10] it was -1.4%; in [11] it was -1.83%; in assay [12], 3.29%; in [13], 3.71%; in assay [14], 0.74%. In addition, the inhibition in assay [15] amounted to 1.13%; in [16] it was 0.51%; in assay [17], 1.09%; in [18], 3.51%.

In the case of `COc1cccc(/C=N/Nc2ncnc3c2cnn3-c2cccc(OC)c2)c1`, the inhibition in assay [1] turned out to be 10.8%; in [2], 3.68%; in [3], 2.66%; in assay [4], 5.65%; in assay [5] it was 10.9%; in assay [6], 2.42%. Besides, the inhibition in assay [7] is 3.52%; in assay [8], 3.29%; in assay [9], 3.95%; in assay [10], -3.41%; in assay [11], -1.93%; in [12], 7.47%. The inhibition in assay [13] came to 6.13%; in [14], 1.74%; in assay [15], 1.26%; in assay [16], 2.7%; in [17] it was 4.34%; in assay [19], 1.31%. Besides, the inhibition in assay [20] is -2.49%; in assay [18] it was -3.17%.

On to `CCS(=O)(=O)c1ccc(OC)c(Nc2ncc(-c3ccccc3Cl)o2)c1`, for which the inhibition in assay [1] is 24.2%; in [2] it was -0.28%; in assay [3] it was 0.4%; in [4] it was 4.25%; in [5], 22.4%; in assay [6], 1.96%. Moreover, the inhibition in assay [7] is 5.89%; in [8], 1.11%; in assay [9] it was 2.6%; in assay [10] it was 1.19%; in [11], 1.46%; in assay [12], -0.73%. Moreover, the inhibition in assay [13] was -1.58%; in assay [14] it was 1.78%; in assay [15], 0.49%; in assay [16], -0.53%; in assay [17], 0.98%; in [19] it was 3.82%. Further, the inhibition in [20] was 17.3%; in [18] it was -6.91%.

For the molecule `O=C(Nc1n[nH]c2cc(-c3cc(F)ccc3F)ccc12)C1CC1`, the inhibition in [1] was 58.7%; in assay [2], 4.62%; in [3] it was 4.19%; in assay [4], 11.6%; in assay [5], 45.7%; in assay [6] it was 1.85%. Moreover, the inhibition in assay [7] was 4.03%; in assay [8], 2.46%; in assay [9] it was 3.81%; in [10] it was -1.29%; in assay [11], -1.14%; in assay [12], 5.03%. Further, the inhibition in assay [13] was determined as 5.57%; in [14], 0.42%; in [15], 2.22%; in [16] it was 2.86%; in assay [17], 2.97%; in [19], 3.42%. In addition, the inhibition was -2.05% in [20] and 2.84% in assay [18].
